Results filed as inconclusive are left out. A call without a number means that no potency is given here. Calls of active or inactive are those of the source. Calls come from the whole dose curve; as a rule, active = well fitted curve in the direction sought with a large enough effect; inconclusive = small, poorly fitted or top-dose-only effect, or another doubt; inactive = no such curve, though single readings can be large; an effect the other way counts as inactive or inconclusive.
Columns and labels:
[1] = biological target: Lysine-specific demethylase 5B (Homo sapiens) (UniProt Q9UGL1); assay: Optimization screen for KDM5B Histone Demethylases FDH coupled qHTS against the LOPAC library (AID 1347166)
Lysine-specific demethylase 5B (Homo sapiens), sequence (Q9UGL1 whole entry, looked up): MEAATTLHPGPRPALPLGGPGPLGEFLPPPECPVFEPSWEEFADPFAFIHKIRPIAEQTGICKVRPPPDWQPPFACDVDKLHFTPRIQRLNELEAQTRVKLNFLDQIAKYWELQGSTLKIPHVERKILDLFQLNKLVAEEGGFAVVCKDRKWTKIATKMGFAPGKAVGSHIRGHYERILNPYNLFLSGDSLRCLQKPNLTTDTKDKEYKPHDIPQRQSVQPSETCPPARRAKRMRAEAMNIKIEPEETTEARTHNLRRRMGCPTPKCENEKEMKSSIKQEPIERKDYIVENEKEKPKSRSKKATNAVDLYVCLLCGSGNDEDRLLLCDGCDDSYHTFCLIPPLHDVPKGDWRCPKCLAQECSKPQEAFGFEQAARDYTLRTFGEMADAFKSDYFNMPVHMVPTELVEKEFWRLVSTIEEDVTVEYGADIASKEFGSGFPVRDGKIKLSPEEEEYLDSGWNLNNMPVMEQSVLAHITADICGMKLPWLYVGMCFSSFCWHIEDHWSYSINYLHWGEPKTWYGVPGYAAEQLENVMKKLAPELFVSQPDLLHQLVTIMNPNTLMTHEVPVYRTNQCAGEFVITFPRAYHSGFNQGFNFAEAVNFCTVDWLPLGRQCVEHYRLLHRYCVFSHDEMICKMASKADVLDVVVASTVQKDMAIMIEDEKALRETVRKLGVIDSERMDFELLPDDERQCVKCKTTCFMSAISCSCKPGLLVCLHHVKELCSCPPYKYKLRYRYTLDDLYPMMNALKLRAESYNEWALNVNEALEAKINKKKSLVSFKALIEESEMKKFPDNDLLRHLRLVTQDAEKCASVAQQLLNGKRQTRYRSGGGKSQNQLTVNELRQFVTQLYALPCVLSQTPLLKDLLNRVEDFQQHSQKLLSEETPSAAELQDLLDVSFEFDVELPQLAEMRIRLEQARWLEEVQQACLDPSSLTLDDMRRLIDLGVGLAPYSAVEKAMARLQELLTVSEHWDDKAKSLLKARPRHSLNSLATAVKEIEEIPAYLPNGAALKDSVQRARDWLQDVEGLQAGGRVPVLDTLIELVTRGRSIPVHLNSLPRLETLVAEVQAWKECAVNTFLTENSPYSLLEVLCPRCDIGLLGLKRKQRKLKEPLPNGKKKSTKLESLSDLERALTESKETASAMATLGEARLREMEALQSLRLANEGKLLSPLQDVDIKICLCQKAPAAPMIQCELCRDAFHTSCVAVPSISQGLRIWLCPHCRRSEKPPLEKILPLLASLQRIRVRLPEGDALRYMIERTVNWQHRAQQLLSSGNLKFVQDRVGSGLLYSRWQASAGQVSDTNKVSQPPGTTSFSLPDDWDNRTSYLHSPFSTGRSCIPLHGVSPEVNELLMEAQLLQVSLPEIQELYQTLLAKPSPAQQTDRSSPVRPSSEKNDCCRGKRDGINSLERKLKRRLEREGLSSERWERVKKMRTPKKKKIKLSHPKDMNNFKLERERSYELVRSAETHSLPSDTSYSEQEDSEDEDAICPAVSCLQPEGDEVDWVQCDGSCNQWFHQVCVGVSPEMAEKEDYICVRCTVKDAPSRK
In short: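 KDM5BDeltaAP (200nM final) in 50mM HEPES pH 7.5, 0.01% Tween-20 was preincubated with compound for 10 min at room temperature. A substrate mix of 12.5uM H3K4Me3, 25uM a-ketoglutarate, ascorbate, Fe2+, NAD+ and formaldehyde dehydrogenase was then added. NADH fluorescence (340/450 nm) was read initially and after 30 min.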

[2] = qHTS to identify inhibitors of the type 1 interferon - major histocompatibility complex class I in skeletal muscle: primary screen against the NCATS Pharmaceutical Collection (AID 1347407);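 note: luminescence of HiBiT knocked into endogenous HLA-B as interferon-induced MHC class I level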
In short: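 Compounds […] were added to CRISPR-engineered HLA-B-HiBiT C25cl48 human myoblasts with 4.0 ng/ml IFN-beta. After 24 hrs at 37 C, cells were lysed and HiBiT luminescence measured.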

[3] = qHTS for inhibitors of adenylyl cyclases using a fission yeast platform: a pilot screen against the NCATS LOPAC library (AID 1347410)
In short: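 GFP from fbp1-GFP reporter, read by Acumen laser cytometry, indicates AC inhibition in fission yeast expressing AC9, GNAS and PDE4D2. Cells grown 18 h in the dark at 30C with compounds, final up to 57 uM.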

[4] = biological target: Protein phosphatase 1D (Homo sapiens) (UniProt O15297); assay: RapidFire Mass Spectrometry qHTS Assay for Modulators of WT P53-Induced Phosphatase 1 (WIP1) (AID 1347424);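 note: amount of dephosphorylated VEPPL-S-QETFS peptide product formed by WIP1; series mostly up to about 63 µM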
Protein phosphatase 1D (Homo sapiens), sequence (O15297 whole entry, looked up): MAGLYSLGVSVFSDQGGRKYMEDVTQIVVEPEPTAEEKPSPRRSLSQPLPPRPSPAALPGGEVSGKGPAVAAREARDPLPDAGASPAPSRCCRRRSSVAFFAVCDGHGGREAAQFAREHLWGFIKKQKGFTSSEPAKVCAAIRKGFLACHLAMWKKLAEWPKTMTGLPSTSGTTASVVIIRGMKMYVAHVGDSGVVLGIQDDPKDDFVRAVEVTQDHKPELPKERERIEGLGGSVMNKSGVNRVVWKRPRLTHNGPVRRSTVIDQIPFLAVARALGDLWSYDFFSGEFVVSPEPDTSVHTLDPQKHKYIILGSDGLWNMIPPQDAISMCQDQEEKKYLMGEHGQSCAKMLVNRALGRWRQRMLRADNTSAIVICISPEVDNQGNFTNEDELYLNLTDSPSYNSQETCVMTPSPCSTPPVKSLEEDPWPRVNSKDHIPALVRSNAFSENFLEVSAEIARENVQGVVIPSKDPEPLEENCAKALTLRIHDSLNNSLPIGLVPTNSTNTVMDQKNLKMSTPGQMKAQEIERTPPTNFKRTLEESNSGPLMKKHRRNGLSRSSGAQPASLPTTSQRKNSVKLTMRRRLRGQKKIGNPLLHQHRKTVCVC
In short: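 RapidFire mass spectrometry measured dephosphorylated peptide after 5 min room-temperature reaction of 2 uM VEPPL-pS-QETFS with 10 nM WIP1 (50 mM Tris-HCl pH 7.5, 30 mM MgCl2, 0.1 mM EGTA, BSA), following 1 hr compound preincubation; 1 uM isotope-labelled product standard.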

[5] = biological target: Protein phosphatase 1D (Homo sapiens) (UniProt O15297); assay: Rhodamine-PBP qHTS Assay for Modulators of WT P53-Induced Phosphatase 1 (WIP1) (AID 1347425)
In short: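 Steps: enzyme with Rh-PBP sensor and compounds, room-temperature incubation of 1 hr, baseline read, addition of VEPPL-pS-QETFS (10 uM final), kinetic fluorescence reads at 525/598 nm. Activity equals final minus baseline signal.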

[6] = Validation qHTS assay for inhibitors of Activation Induced Cytidine Deaminase (AID): UDG Counterscreen signal (AID 1347427)
In short: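 Fluorescence at 560 nm excitation, 665 nm emission reports UDG signal after 250 mM NaOH (2x) addition and 30 min. Enzymes (AID 1 uM, UDG 2 U/mL, at 4/3x) preincubated 10 min with compound, then 4 h with 4x 250 nM DJC20/DJC23 substrate at room temperature.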

[7] = biological target: Single-stranded DNA cytosine deaminase (Homo sapiens) (UniProt Q9GZX7); assay: Validation qHTS assay for inhibitors of Activation Induced Cytidine Deaminase (AID): AID signal (AID 1347429)
Single-stranded DNA cytosine deaminase (Homo sapiens), sequence (Q9GZX7 whole entry, looked up): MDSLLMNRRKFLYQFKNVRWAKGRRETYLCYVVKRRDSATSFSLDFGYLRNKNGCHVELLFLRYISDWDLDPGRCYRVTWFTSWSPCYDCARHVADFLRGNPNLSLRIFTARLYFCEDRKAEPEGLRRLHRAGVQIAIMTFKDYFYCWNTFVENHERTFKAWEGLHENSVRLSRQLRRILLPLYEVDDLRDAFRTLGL
In short: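 Compounds (up to 114 uM final) are tested against AID plus UDG using DJC20/DJC23 FRET substrate. Reactions incubate 4 hr at room temperature, receive NaOH for 30 min, and are read at Ex 540/Em 590 nm.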

[8] = Primary qHTS for inhibitors of La Crosse Virus (LACV) - induced cell death in SH-SY5Y cells (AID 1508616); note: potency is the fitted concentration of half-maximal effect
In short: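 Screening measures cell viability in LACV-infected SH-SY5Y cultures. Compound was added before virus (0.01 MOI), and ATP was detected by luminescence 6 days later.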

[9] = biological target: Calcium and integrin-binding protein 1 (Homo sapiens) (UniProt Q99828); assay: Primary qHTS for Identification of Calcium Integrin Binding Protein 1 (CIB1) Competitor (AID 1508620);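 note: GST tagged CIB1 binding a fluorescein labelled alphaIIb integrin peptide tracer; top concentration of the series differs between compounds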
Calcium and integrin-binding protein 1 (Homo sapiens), sequence (Q99828 whole entry, looked up): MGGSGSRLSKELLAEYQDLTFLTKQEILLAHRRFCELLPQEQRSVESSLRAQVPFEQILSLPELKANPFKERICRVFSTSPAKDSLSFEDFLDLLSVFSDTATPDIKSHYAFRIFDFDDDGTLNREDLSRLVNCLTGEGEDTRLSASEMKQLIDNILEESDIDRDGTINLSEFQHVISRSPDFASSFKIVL
In short: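 CIB1-GST (1 uM final) and compound incubated 15 min at room temperature before adding FITC-alphaIIb peptide tracer (100 nM final). Competition for binding read by fluorescence polarization (ex 480, em 540) after another 15 min at room temperature.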

[10] = qHTS to identify inhibitors of the type 1 interferon - major histocompatibility complex class I in skeletal muscle: primary screen against the NCATS LOPAC collection (AID 1347405);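 note: human myoblasts with HiBiT tag on endogenous HLA-B stimulated by IFN-beta; lytic HiBiT luminescence reporting HLA-B protein level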; note: potency is the fitted concentration of half-maximal effect
In short: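 IFN-beta-stimulated (4 ng/ml) HLA-B HiBiT knock-in myoblasts, compound-treated 24 hrs up to 46 uM final; signal via LgBiT complementation and furimazine luminescence.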

[11] = biological target: Calcium and integrin-binding protein 1 (Homo sapiens) (UniProt Q99828); assay: Validation qHTS for Identification of Calcium Integrin Binding protein 1 (CIB1) Competitor (AID 1508618)
In short: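 In this qHTS validation, the LOPAC set (up to 114 uM) was tested for blocking CIB1 binding to a fluorescein-tagged alphaIIb peptide, with FP detection at 480/540 nm.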

| SMILES | Potency [1] | Potency [2] | outcome [3] | Potency [4] | outcome [5] | outcome [6] | Potency [7] | Potency [8] | Potency [9] | Potency [10] | outcome [11] |
| --- | --- | --- | --- | --- | --- | --- | --- | --- | --- | --- | --- |
| CCCC(C(=O)OCCN(CC)CC)(c1ccccc1)c1ccccc1 | inactive | inactive | inactive | inactive | inactive | inactive | inactive | inactive | inactive | – | – |
| C[C@]12C=CC(=O)C=C1CC[C@H]1[C@@H]3C[C@@H](O)[C@](O)(C(=O)CO)[C@@]3(C)C[C@H](O)[C@@]12F | inactive | – | inactive | inactive | inactive | inactive | inactive | inactive | – | – | – |
| CN1C(=O)CC[C@H]1c1cccnc1 | – | inactive | inactive | inactive | inactive | inactive | inactive | inactive | inactive | inactive | inactive |
| Cc1nnc(SCC2=C(C(=O)O)N3C(=O)[C@@H](NC(=O)Cn4cnnn4)[C@H]3SC2)s1 | inactive | – | inactive | inactive | inactive | – | – | inactive | – | – | – |
| CN(C)C(=O)Oc1cccc([N+](C)(C)C)c1 | – | inactive | inactive | inactive | inactive | inactive | inactive | inactive | – | inactive | inactive |
| CC(C)(C)NCC(O)c1cc(O)cc(O)c1 (configuration not stated) | – | inactive | inactive | inactive | inactive | inactive | inactive | inactive | – | inactive | inactive |
| Cc1ccc(/C(=C\CN2CCCC2)c2ccccn2)cc1 | inactive | – | – | inactive | inactive | inactive | inactive | inactive | inactive | – | inactive |
| CCN1CCC[C@H]1CNC(=O)c1c(O)c(Cl)cc(Cl)c1OC | – | inactive | inactive | inactive | inactive | inactive | inactive | inactive | – | inactive | inactive |
| CCCOc1ccccc1-c1nc2n[nH]nc2c(=O)[nH]1 | – | inactive | inactive | inactive | inactive | inactive | inactive | inactive | – | inactive | – |
| CO[C@@]1(NC(=O)CSCC#N)C(=O)N2C(C(=O)O)=C(CSc3nnnn3C)CS[C@@H]21 | – | inactive | inactive | inactive | inactive | inactive | inactive | inactive | – | inactive | inactive |
| COc1cc(C(=O)OCCCN2CCCN(CCCOC(=O)c3cc(OC)c(OC)c(OC)c3)CC2)cc(OC)c1OC | inactive | – | inactive | inactive | – | inactive | inactive | inactive | – | – | inactive |
| CC[N+](C)(C)c1cccc(O)c1 | – | inactive | inactive | inactive | inactive | inactive | inactive | inactive | inactive | inactive | inactive |
| Nc1ncn([C@@H]2O[C@H](CO)[C@@H](O)[C@H]2O)c(=O)n1 | – | inactive | inactive | inactive | inactive | inactive | inactive | 1.12 µM (active) | – | 8.91 µM (active) | inactive |
| CNCCC(Oc1ccccc1OC)c1ccccc1 (configuration not stated) | – | inactive | inactive | inactive | inactive | inactive | inactive | inactive | – | inactive | inactive |
| COCCCC/C(=N\OCCN)c1ccc(C(F)(F)F)cc1 | inactive | – | inactive | inactive | inactive | inactive | inactive | inactive | inactive | – | inactive |

Reference: PubChem BioAssay (NCATS)
